Source: the OligoGym collection

molecular target: ACTL6A; assay: pooled miR-30 sensor sort-seq; sequence = guide strand; conditions: shRNA
Also: reference of the scale not given here.

| Sequence | sensor-assay potency score (higher = more potent) |
| --- | --- |
| TAGTATTCCACGGTGCCTCTGA | 0.0107 |
| AATAGCTTGGAAACTATCCCAG | -0.568 |
| TTGTGGTGACAACATGACTGAC | -0.897 |
| TCCTTCTTCATATTCTTGCTTG | -0.909 |
| TTGCTCTAGTATTCCACGGTGC | -0.281 |
| TTACACTGCCATAGAGACCTGG | -0.411 |
| TTACACATATAATTGTGCCAAG | -1.42 |
| TTGCTTGGAAATCCACATCTGT | -0.451 |
| TTTGCAATCAATTTCAACCGCA | 0.585 |
| TACACTGCCATAGAGACCTGGT | -0.00757 |
| TTTATCGCCATCTATTTCCATT | -1.13 |
| TTTTCTGAGACAGCTCTCTATT | -0.807 |
| TTTGCTCTAGTATTCCACGGTG | -0.0557 |
| TTGTGTTTCCTGATAACCCCTT | 0.282 |
| TTGAAGGACATAGCCATCGTGG | -0.822 |
| TGACTGACTCCTAACATTGTGT | -0.541 |
| TAGTGTTCAAACATTAACTCTG | 0.293 |
| TTGACATGCATTTTGTAGGTAT | 0.179 |
| TTAGTATCTATGTAGTAGGTGG | 0.198 |
| TTGAATCTGACACTTGAAGTAC | -0.0659 |
| TAATTGTGCCAAGACCTCGTAA | -0.587 |
| TAACCTGAGGCAACTTCTCTTT | -0.605 |

molecular target: ACTR3B; assay: as above; conditions: shRNA

| Sequence | sensor-assay potency score (higher = more potent) |
| --- | --- |
| TTACATAACCTTCTGCCACTGG | 0.166 |
| TTGATCGCATTGATACCCGTGT | -0.213 |
| TTCTGCAAGATACTCTCTGTTT | -0.433 |
| TACGACATTCTTATACAGCGGG | -0.141 |
| TCTATAACAAACTTCTTCTGGT | 0.599 |
| TACTGTTTGATCCACTTCCGGG | -0.539 |
| TTGAGCTTGGTCAACTACCTTT | -0.378 |
| TATAACAAACTTCTTCTGGTTG | -0.5 |
| TTACTTCATCAACAACATCTGA | -0.87 |
| TACTTCATCAACAACATCTGAG | 0.487 |
| TTTAAAAACCACTTGCTCCATG | -0.231 |
| TTCATCAACAACATCTGAGATG | -0.638 |

molecular target: ACYP1; assay: as above; conditions: shRNA

| Sequence | sensor-assay potency score (higher = more potent) |
| --- | --- |
| TATTAACACACAATAGTTCTAT | 0.336 |
| TAACTTATTGACTAATGCTAAT | -1.36 |
| TTCATAATCCACTGATATCAGG | -1.09 |
| TAGGACTTCCTCTTGTTTCAAG | -0.653 |
| TCGATGTGTGATTTAGGACTTC | -0.511 |
| TTTGCTTTGTCGATGTGTGATT | -0.219 |
